Data on 19 compounds can be found in PubChem BioAssay (EPA / NIEHS).

The target of assay [1] is Cellular tumor antigen p53 (Homo sapiens) (UniProt P04637). The assay is described as follows: TOX21_p53_BLA_p3_ratio: Tox21 HCT-116 p53 Agonism Beta-lactamase Assay, Ratio, Phase 3 (AID 2283596). The gist of the method: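 Cells were seeded at 4000/well, rested 5 h at 37C, then dosed with DMSO compound solutions (217-fold dilution) for 16 h. CCF4-AM substrate was loaded for 2 h at room temperature, and the 460/530 nm emission ratio was fitted for gain of signal versus DMSO.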
Sequence of Cellular tumor antigen p53 (Homo sapiens) (P04637 whole entry, looked up): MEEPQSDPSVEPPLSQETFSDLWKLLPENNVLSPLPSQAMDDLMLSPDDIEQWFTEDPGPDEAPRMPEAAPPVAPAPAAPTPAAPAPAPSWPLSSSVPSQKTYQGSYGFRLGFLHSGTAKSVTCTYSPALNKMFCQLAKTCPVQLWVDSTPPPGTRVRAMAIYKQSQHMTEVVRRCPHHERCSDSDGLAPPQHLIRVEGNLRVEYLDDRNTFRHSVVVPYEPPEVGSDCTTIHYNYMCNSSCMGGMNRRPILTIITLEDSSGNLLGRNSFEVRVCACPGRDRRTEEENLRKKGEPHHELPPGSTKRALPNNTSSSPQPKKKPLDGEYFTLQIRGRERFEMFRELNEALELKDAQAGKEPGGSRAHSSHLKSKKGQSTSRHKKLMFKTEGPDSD

Assay [2] can be described thus: TOX21_p53_BLA_p4_viability: Viability Assessment in the Tox21 HCT-116 p53 Agonism Beta-lactamase Assay, Phase 4 (AID 2283597).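 Also: hits lower the luminescence signal meaning cytotoxicity.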 Put shortly:
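ATP content by CellTiter-Glo luminescence, 30 min RT, read after the beta-lactamase ratio step. Cells: HCT116, 4000/well, compound added after 5 h, exposure 16 h at 37C. Signal loss = reduced viability.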

Assay [3] deals with Cellular tumor antigen p53 (Homo sapiens) (UniProt P04637). As to the kind of experiment: TOX21_p53_BLA_p5_ratio: Tox21 HCT-116 p53 Agonism Beta-lactamase Assay, Ratio, Phase 5 (AID 2283599). Put shortly: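 HCT-116 cells carrying a p53-inducible beta-lactamase reporter were seeded at 4000 cells/well and dosed after 5 h with compound in DMSO (217-fold dilution). After 16 h at 37C, CCF4-AM substrate was added for 2 h, and the 460/530 nm emission ratio was scored as gain-of-signal versus DMSO.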

A short description of assay [4]: TOX21_p53_BLA_p5_viability: Viability Assessment in the Tox21 HCT-116 p53 Agonism Beta-lactamase Assay, Phase 5 (AID 2283600). Put shortly: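 ATP luminescence (CellTiter-Glo, 30 min, RT) served as the viability read-out, with loss of signal indicating cytotoxicity. Compounds in DMSO were pinned at a 217-fold dilution onto 4000 cells/well and incubated 16 h, 37C.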

In assay [5] the target is Cellular tumor antigen p53 (Homo sapiens) (UniProt P04637). The assay is described as follows: TOX21_p53_BLA_p4_ratio: Tox21 HCT-116 p53 Agonism Beta-lactamase Assay, Ratio, Phase 4 (AID 2283601). Put shortly: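 HCT116 cells carrying an inducible beta-lactamase reporter were plated at 4000 cells/well, rested 5 h, then exposed to compounds in DMSO (217-fold dilution) for 16 h at 37C. CCF4-AM substrate was loaded 2 h at room temperature; 460/530 nm emission ratio scored gain-of-signal versus DMSO.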

Assay [6] in a line: Tanguay_ZF_120hpf_MORT_legacy: (Legacy) Oregon State University Tanguay Lab 120 Hour Post-fertilization zebrafish Assay for Mortality (AID 2283633). The gist of the method: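 Brightfield scoring of embryo death (binary) at 24 and 120 hpf; static exposure 6–120 hpf, 28C, sealed and foil-covered. Pronase-dechorionated 5D wild-type larvae, single embryo per well. DMSO 0.64% v/v; trimethyltin chloride 5uM positive control.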

A short description of assay [7]: Tanguay_ZF_120hpf_YSE_legacy: (Legacy) Oregon State University Tanguay Lab 120 Hour Post-fertilization zebrafish Assay for Yolk Sac Edema (AID 2283634).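 As to AC50: actives raise the incidence of yolk sac edema above the DMSO baseline.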 The gist of the method: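 Binary brightfield scoring of yolk sac edema at 120 hpf; DMSO baseline, gain-of-signal fitting. Dechorionated 5D larvae, one per well, static exposure 6–120 hpf, 28C, 0.64% DMSO. Dead embryos not scored.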

A short description of assay [8]: Tanguay_ZF_120hpf_AXIS_legacy: (Legacy) Oregon State University Tanguay Lab 120 Hour Post-fertilization zebrafish Assay for Body Axis Malformation (AID 2283635).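 As to AC50: potency for an increased fraction of larvae scored with body axis malformation.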 The gist of the method:
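Embryos: 5D wild-type, pronase-dechorionated 4 hpf; static exposure 6–120 hpf, 28C, sealed, dark, 1 embryo/well, 0.64% DMSO. 120 hpf axis malformation scored present/absent; dead embryos excluded. Analysed as gain of signal vs DMSO.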

The nature of assay [9]: Tanguay_ZF_120hpf_EYE_legacy: (Legacy) Oregon State University Tanguay Lab 120 Hour Post-fertilization zebrafish Assay for Eye Malformation (AID 2283636).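 Also: binary presence or absence of eye malformation scored by brightfield in 120 hpf larvae.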 The gist of the method: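 Static waterborne exposure of dechorionated zebrafish embryos (strain Tropical 5D), 6 to 120 hpf, sealed plates at 28C, 0.64% DMSO vehicle. Eye malformation is scored as a binary endpoint, with gain of signal analysed relative to DMSO.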

Assay [10] can be described thus: Tanguay_ZF_120hpf_SNOU_legacy: (Legacy) Oregon State University Tanguay Lab 120 Hour Post-fertilization zebrafish Assay for Snout Malformation (AID 2283637). Put shortly: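 Dechorionated zebrafish, individually housed from 6 hpf in covered, sealed wells at 28C with 0.64% DMSO vehicle, were examined at 120 hpf for snout malformation. Responses were binary and analysed positive-direction relative to DMSO.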

The structures appear in SMILES notation. Records with an inconclusive call do not appear. Activity calls are given as the source filed them. The calls were made as follows: active = hit-call score of the fitted dose curve at least 0.9, where 1 is the maximum; inconclusive = response in the unintended direction; inactive = score below 0.9.

Usually AC50 stands for the concentration at which the activity in the assay is half-maximal.

For `CC1(C)C(C=C(Cl)Cl)C1C(=O)OC(C#N)c1cccc(Oc2ccccc2)c1` (stereo not given), the outcome in assay [1], in assay [2], in [3], in [4], in assay [5] and in assay [6] was inactive. Besides, the half-maximal activity concentration (AC50) was 1.7 µM (active) in assay [7], 1.23 µM (active) in assay [8], 1.82 µM (active) in assay [9] and 1.53 µM (active) in assay [10].

For `COc1ccc(-c2ccccc2)cc1NNC(=O)OC(C)C`, the outcome in assay [1], in assay [2], in [3], in [4], in assay [5] and in assay [6] was inactive. Besides, the compound was classed as inactive in assay [7], in [8], in assay [9] and in assay [10].

Take `Clc1cccc(C(Cl)(Cl)Cl)n1`: the outcome in [1], in assay [2], in [3], in assay [4], in assay [6] and in [7] was inactive. In addition, the outcome in assay [8], in [9] and in assay [10] was inactive.

In the case of `CNC(=O)Oc1cccc2ccccc12`, the outcome in assay [1], in [2], in assay [3], in assay [4], in [5] and in [6] was inactive. In addition, the call in assay [7], in assay [8], in assay [9] and in assay [10] was inactive.

As to `COC(=O)NS(=O)(=O)c1ccc(N)cc1`, the outcome in assay [1], in [3], in assay [5], in assay [6], in assay [7] and in assay [8] was inactive. For the same compound, the call in assay [9] and in assay [10] was inactive.

Turning to `CCC(C)n1c(=O)[nH]c(C)c(Br)c1=O` (stereo not given), the compound was called inactive in assay [4], in [6], in [7], in [9] and in assay [10].

For `O=C(O)c1c(Cl)ccc2cc(Cl)cnc12`, the call in [6], in [7], in [8], in [9] and in assay [10] was inactive.

In the case of `CCNC(=O)NC(=O)C(C#N)=NOC`, the half-maximal activity concentration (AC50) in [7] was 37.8 µM (active); in assay [8] it was 46 µM (active); in assay [9], 51.5 µM (active); in assay [10], 24.5 µM (active).

Consider `CCCCOCN(C(=O)CCl)c1c(CC)cccc1CC`, for which the result in [1], in assay [4], in [6], in [7], in assay [8] and in [9] was inactive. In assay [10], the outcome was inactive. Further, the AC50 in assay [2] is 67.9 µM (active); in [5], 66 µM (active).

On to `CC(C)(C)C(=O)C(Oc1ccc(Cl)cc1)n1cncn1` (stereo not given), for which the result in [1], in assay [2], in [4] and in [9] was inactive. Moreover, the AC50 is 86 µM (active) in assay [3], 36.8 µM (active) in assay [7], 41.3 µM (active) in assay [8] and 34.8 µM (active) in [10].

In the case of `N#CN=C1SCCN1Cc1ccc(Cl)nc1`, the result in assay [1], in [3], in [5], in [6], in [7] and in assay [8] was inactive. Further, the call in assay [9] and in assay [10] was inactive.

As to `CCOc1cc(C(C)(C)C)ccc1C1COC(c2c(F)cccc2F)=N1` (stereo not given), the compound was classed as inactive in assay [6], in assay [7], in assay [8], in assay [9] and in assay [10].

On to `CCN(CC)c1nc(C)cc(OP(=S)(OC)OC)n1`, for which the outcome in assay [1], in assay [2], in assay [3], in assay [5], in assay [6] and in assay [7] was inactive. For the same compound, the call in assay [8], in [9] and in [10] was inactive.

Consider `O=c1n(Cl)c(=O)n(Cl)c(=O)n1Cl`, for which the result in assay [3], in assay [4], in [5], in assay [6], in [7] and in assay [8] was inactive.

For `Nc1cnn(-c2ccccc2)c(=O)c1Cl`, the outcome in assay [1], in assay [4], in assay [5], in [6], in assay [7] and in assay [8] was inactive. The call in [9] and in assay [10] was inactive.

Turning to `Nc1c(Cl)c(F)nc(OCC(=O)O)c1Cl`, the result in assay [1], in assay [3], in assay [4], in assay [6], in assay [7] and in assay [9] was inactive. Further, in assay [10], the result was inactive.

Take `COc1cc(Cl)c(OC)cc1Cl`: the result in assay [1], in assay [3], in assay [6], in [7], in assay [8] and in assay [9] was inactive. For the same compound, the outcome in assay [10] was inactive.

On to `Clc1nc(Cl)nc(Nc2ccccc2Cl)n1`, for which the result in assay [2], in assay [3], in assay [4], in assay [5], in assay [6] and in assay [7] was inactive. Further, the compound was called inactive in assay [8] and in assay [9].

With `CCOc1nc(C(Cl)(Cl)Cl)ns1`, the compound was called inactive in assay [2], in [3], in assay [4], in assay [5], in [6] and in assay [7]. The call in assay [8], in [9] and in assay [10] was inactive.
